Experimental findings from PubChem BioAssay AID651582 (Sanford-Burnham Center for Chemical Genomics, 2012) are described below.

The whole screen tested about 230,000 compounds, of which about 1,500 (0.65%) were called active. The sample holds actives, similar compounds and a random draw of the others, so the mix is not that of the screen.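 Rule for the calls: active = pattern-corrected inhibition of lipid staining of at least 50% with the nuclear-stain viability signal not falling by more than 50%; inactive = the rest, inconclusive results apart.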

This experiment can be described thus: TAG lipid buildup reduction in H9c2 cells – cell-based, uHTS, fluorescence, primary screen (AID 651582).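 For inhibition: 0% = DMSO wells and 100% = triacsin C control wells.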 The conditions noted are these: Nile Red lipid (TAG) fluorescence, at 12.5 µM, cells loaded with 200 µM oleic acid; DAPI nuclei signal change (viability), lower = more cytotoxic: measured here: DAPI nuclei count viability; inhibition: stronger effect = higher value.
For orientation: inhibition means the relative decrease from the control value, in per cent. In the case of `Cc1cc(Oc2ccccc2)nc(N2CCOCC2)n1`, the DAPI nuclei signal change (viability), lower = more cytotoxic worked out at 6.77% and the inhibition is -9.8% (inactive).
`O=C(COC(=O)c1cccc(Cl)c1Cl)NC1CCCCCC1`: the DAPI nuclei signal change (viability), lower = more cytotoxic was 6.13% and the inhibition is -15.2% (inactive).
On to `CCCOC(=O)c1[nH]c2c(c1C)C(=O)CC(c1cccs1)C2` (stereo not given), for which the DAPI nuclei signal change (viability), lower = more cytotoxic was -13.9% and the inhibition is 64.7% (active).
The like results for `CN(C(=O)c1cccc(NC(=O)Cc2ccc(NC(=O)C3CCN(C(=O)C4CCCCC4)CC3)cc2)c1)C1CCC1` were, in that order, -0.027% and -1.1% (inactive).
`COc1ccc(OC)c(/C=C/C(=O)c2ccc3c(c2)OCO3)c1`: the DAPI nuclei signal change (viability), lower = more cytotoxic was 4.46% and the inhibition is 9.85% (inactive).
The like results for `COc1ccc2c(c1)O/C(=C\c1ccccc1O)C2=O` were, in that order, 4.81% and -5.85% (inactive).
The like results for `COc1cc(C#Cc2ccc3cc(CCCO)oc(=O)c3c2)cc(OC)c1` were, in that order, -19.9% and 46.6% (inactive).
Consider `Cc1cc(N2CCN(c3ccccc3)CC2)nc(N2CCOCC2)n1`, for which the DAPI nuclei signal change (viability), lower = more cytotoxic worked out at -3.71% and the inhibition is 14.3% (inactive).
The like results for `COc1cccc(CNc2nc3cc(-c4csc5ccccc45)sc3c(=O)n2C)c1` were, in that order, 4.67% and 6.4% (inactive).
As to `CCc1ccc(OCC(O)CN2CCN(CCO)CC2)cc1` (stereo not given), the DAPI nuclei signal change (viability), lower = more cytotoxic worked out at 4.43% and the inhibition is -3.68% (inactive).
The like results for `CCC(=O)N1CCN(c2ccccc2NC(=O)COc2cccc(C)c2C)CC1` were, in that order, -0.0457% and -24.8% (inactive).
The like results for `O=C(COC(=O)/C=C/c1cccc(Cl)c1)NCc1cccs1` were, in that order, -2.53% and 1.94% (inactive).
As to `CC1CCN(C(=S)c2cccc([N+](=O)[O-])c2)CC1`, the DAPI nuclei signal change (viability), lower = more cytotoxic worked out at 4.33% and the inhibition was -2.26% (inactive).
With `C=CCNC(=S)N/N=C/c1ccc(OCc2ccccc2)cc1`, the DAPI nuclei signal change (viability), lower = more cytotoxic is 1.44% and the inhibition is 9.8% (inactive).
The like results for `Cc1ccc(NC(=O)CN(C)C(=O)c2ccc(Cl)c(S(=O)(=O)NCc3ccco3)c2)cc1` were, in that order, -5.08% and 12.3% (inactive).
Consider `Cc1ccccc1Nc1nnc(C)c(=O)[nH]1`, for which the DAPI nuclei signal change (viability), lower = more cytotoxic was 1.64% and the inhibition is -16.3% (inactive).
On to `Cc1ccccc1OCC(=O)Nc1ccc2c(c1)ncn2C`, for which the DAPI nuclei signal change (viability), lower = more cytotoxic is 5.22% and the inhibition was 2.71% (inactive).
The like results for `C=CCn1c(SCc2c(C)noc2C)nc2sc3c(c2c1=O)CCC(C)C3` (stereo not given) were, in that order, -30.5% and 85.1% (active).
The like results for `C=CCC[C@H](Cc1ccc(F)cc1)C(=O)OC[C@@H](Cc1c[nH]c2ccccc12)NC(=O)[C@H](CC=C)CC(=O)N[C@H](CO)Cc1ccccc1` were, in that order, 1.3% and 20.3% (inactive).
Take `COc1ccc2[nH]c3c(c2c1)CCN1C(=O)C(CC(=O)NCCCN(C)C)C[C@H](C(=O)N2CCOCC2)[C@@]31CCC1CCCC1` (stereo not given in full): the DAPI nuclei signal change (viability), lower = more cytotoxic is -19.4% and the inhibition was 31.2% (inactive).
On to `Cc1onc(NC(=O)c2ccc([N+](=O)[O-])o2)c1Br`, for which the DAPI nuclei signal change (viability), lower = more cytotoxic is -38.7% and the inhibition was 59.1% (active).
The like results for `COc1ccc(NC(=O)CNc2cc(S(=O)(=O)N3CCOCC3)ccc2N2CCOCC2)c(OC)c1` were, in that order, 15.7% and -15.8% (inactive).
The like results for `COc1ccc(C(CNC(=O)c2cccc(S(=O)(=O)Nc3ccc(Br)cc3)c2)N(C)C)cc1` (stereo not given) were, in that order, 7.9% and -15.7% (inactive).
The like results for `Cc1ccc(/C=N/NC(=O)CN2CCN(Cc3ccccc3)CC2)s1` were, in that order, 1.3% and 2.92% (inactive).
In the case of `Cc1ccc(-c2nc3ccccc3[nH]2)cc1NC(=O)c1sc2ccccc2c1Cl`, the DAPI nuclei signal change (viability), lower = more cytotoxic was 17.5% and the inhibition was 58.3% (active).
In the case of `CN(C)S(=O)(=O)c1cccc(NC(=S)NCc2ccc3c(c2)OCO3)c1`, the DAPI nuclei signal change (viability), lower = more cytotoxic amounted to 8.91% and the inhibition was -12.9% (inactive).
In the case of `COc1ccc(-c2ccc3c(c2)C2CC3CCN2CCC#N)cc1` (stereo not given), the DAPI nuclei signal change (viability), lower = more cytotoxic was 3.73% and the inhibition was -6.07% (inactive).
The like results for `O=C(O)c1ccccc1-c1cccc2nncn12` were, in that order, 3.23% and -1.16% (inactive).
The like results for `O=C(Cc1cccc2ccccc12)Nc1ccc2oc(-c3ccccc3)nc2c1` were, in that order, -5.68% and 55.2% (active).
In the case of `O=C(Cc1ccccc1)N1CCN(S(=O)(=O)c2ccc([N+](=O)[O-])cc2)CC1`, the DAPI nuclei signal change (viability), lower = more cytotoxic was -3.05% and the inhibition is -0.872% (inactive).
The like results for `Cc1cccc(-n2ncc(Cl)c(Cl)c2=O)c1` were, in that order, -35.3% and 75.4% (active).
The like results for `C=C(C)C(=O)O[C@H]1C/C(C)=C\C(=O)/C=C(\C)[C@H](O)[C@@H]2OC(=O)C(=C)[C@@H]21` were, in that order, -49.2% and 51.2% (active).
The like results for `CCOC(=O)/C=c1\s/c(=C\c2ccccc2OC)c(=O)n1CC(=O)N1CCOCC1` were, in that order, -2.84% and 8.35% (inactive).
As to `NC(=O)CSc1nnc(-c2cccc(S(=O)(=O)N3CCOCC3)c2)o1`, the DAPI nuclei signal change (viability), lower = more cytotoxic is 2.86% and the inhibition was 9.91% (inactive).
With `COc1ccc(NC(=O)CSc2nnc(C3CC3)n2C)cc1S(=O)(=O)N1CCCCC1`, the DAPI nuclei signal change (viability), lower = more cytotoxic came to 9.15% and the inhibition is -10.9% (inactive).
As for `CC(C)(C)OC(=O)C[C@@H]1C/C=C\C[C@@H](CC(=O)NCCO)C(=O)N[C@H](Cc2c[nH]c3ccccc23)COC1=O`, the DAPI nuclei signal change (viability), lower = more cytotoxic was 3.2% and the inhibition is -15.4% (inactive).
Regarding `O=C(CSc1nc2ccc(Nc3nc(N4CCOCC4)nc(N4CCOCC4)n3)cc2s1)NCc1ccco1`, the DAPI nuclei signal change (viability), lower = more cytotoxic was -0.911% and the inhibition is 54.6% (active).
The like results for `CCN(CC)CCN(C(=O)c1ccc2c(c1)CCCC2)c1nc2c(OC)cccc2s1` were, in that order, 40% and -1.62% (inactive).
Turning to `CCN(CC)C(=O)CN(c1cccc([N+](=O)[O-])c1)S(=O)(=O)c1ccccc1`, the DAPI nuclei signal change (viability), lower = more cytotoxic is -11.2% and the inhibition is 5.09% (inactive).
The like results for `Nc1ccccc1SC(C[N+](=O)[O-])c1ccccc1` (stereo not given) were, in that order, -46.5% and 63.9% (active).
